Screens as filed in PubChem.
FMDV antiviral: High Throughput Screening for Foot and Mouth Disease Virus Antivirals; 410,000 tested, 1.2% active; Potency, µM (series often up to 57.9 µM), without a hit: at the highest dose activity change, negative = inhibition, usual class: inhibitors; FMDV antiviral cell-based qHTS; calls by dose curve; tested in HEK293T cells; further: read-out not given here; nearly all actives have a fitted effect of over 45% in size
LASV entry inh: qHTS for Inhibitors of binding or entry into cells for Lassa Virus; Lassa virus pseudotype entry inhibition, cell reporter; Potency, µM (titrated, usually from 37.9 µM), without a hit: at the top dose activity change, negative = inhibition, most hits filed as inhibitors; 300,000 tested, 1.2% active; calls by dose curve; tested in HEK293 cells; further: nearly all actives have a fitted effect of over 50% in size
Sm TGR block: qHTS Assay for the Inhibitors of Schistosoma Mansoni Peroxiredoxins | Schistosoma mansoni thioredoxin glutathione reductase (TGR), Q962Y6 | Potency, µM (titrated, usually from 114 µM), inactives show top-dose activity change, negative = inhibition, actives largely listed as inhibitors | purified TGR, DTNB reduction, TNB absorbance 405 nm | 360,000 tested, 3% active; further: nearly all actives have a fitted effect of over 60% in size
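Kinetic colorimetric format: TGR-catalysed, NADPH-driven DTNB reduction monitored via TNB absorbance. Enzyme dispensed at 20 nM; compound exposure 15 min at room temperature before reaction start.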
RE007 growth inh: qHTS Assay for Inhibitors of the HIV-1 protein Vpr | S. pombe RE007 Vpr strain, BacTiter-Glo ATP luminescence, 24 h | Potency, µM (doses to about 92.2 µM), for inactives: top-dose activity change, negative = less growth, most hits filed as inhibitors | 360,000 tested, 0.21% active | AID 651644, 2012; active means well fitted falling curve with a large enough effect; inconclusive means small, poorly fitted or top-dose-only effect; inactive means no such curve, though single readings can be large or run the other way; further: nearly all actives have a fitted effect of over 50% in size
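Fission yeast RE007 carrying one integrated HIV-1 vpr copy, seeded at OD 0.01 in PMG+AL medium with 23 nL pinned compound. Grown 24 h at 30 degrees; viability read by BacTiter-Glo luminescence after 5 min.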
HCV inhibitor: qHTS Assay for Inhibitors of Hepatitis C Virus (HCV); AID 651820, 2012; 340,000 tested, 3.4% active; Potency, µM (top dose mostly 41.8 µM), without a hit: top-dose activity change, negative = inhibition, actives largely listed as inhibitors; Huh7.5.1 HCVcc-Cre infection, luciferase reporter, 44 h
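Infectious HCVcc-Cre (~0.5 moi) was added to cells just after compound, with cells seeded 4 h earlier at 1,000 per well. Luciferase activity after 44 h culture reported infection; substrate was incubated 15 min at room temperature before reading.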
MARV entry inh: qHTS for inhibitors of binding or entry into cells for Marburg Virus; Potency, µM (titrated, usually from 37.8 µM), for the others: at the top dose activity change, negative = inhibition, actives largely listed as inhibitors; 300,000 tested, 1.8% active; AID 540276, 2011; Marburg virus pseudotyped entry inhibition, cell reporter; calls by dose curve; tested in HEK293 cells
Starred values were filed as active, the others as inactive; [ ] = another dose, or the depositor's remark. In the library only some 7.2% were active in any assay of this set; here they are far more common. Unless noted, the call rests on the fitted dose curve; in most records, active means well fitted curve in the direction sought with a large enough effect; inconclusive means small, poorly fitted or top-dose-only effect, or another doubt; inactive means no such curve, though single readings can be large; an effect the other way counts as inactive or inconclusive. On the % scale 0 is the no-effect control and ±100 the full control effect; potency means the concentration at half of the fitted maximal effect.

Cc1ccc(C)c(NC(=O)CSc2nccn2-c2cccc(C)c2C)c1 was read as FMDV antiviral -25%, LASV entry inh inconclusive and Sm TGR block 8%.
Screening CC(C)CC(c1nnnn1Cc1cccs1)N1CCN(c2nc3ccccc3s2)CC1 (configuration not stated) returned FMDV antiviral inconclusive, LASV entry inh inconclusive, Sm TGR block 5%, RE007 growth inh -7%, HCV inhibitor 1% and MARV entry inh inconclusive.
`O=C(/C=C/c1ccccc1)CC(O)(c1ccccc1)C(F)(F)C(F)F` (configuration not stated) gave LASV entry inh inconclusive, Sm TGR block 25µM*, RE007 growth inh -13%, HCV inhibitor inconclusive and MARV entry inh inconclusive.
Screening CCN(C(=O)C(C)N1C(=O)/C(=C/c2ccco2)SC1=S)C1CCS(=O)(=O)C1 (configuration not stated) returned FMDV antiviral -7%, Sm TGR block 40µM*, RE007 growth inh 12% and HCV inhibitor 14µM*.
COc1ccc2c(c1)OC1=C(C(=O)CCC1)C2C1=C(O)CCCC1=O (configuration not stated) was read as FMDV antiviral inconclusive, LASV entry inh -10%, Sm TGR block 18µM*, RE007 growth inh -8%, HCV inhibitor -7% and MARV entry inh 3%.
Screening COc1cc2c(cc1NC(=O)CSc1nnc(COc3ccc(Cl)cc3)n1C)oc1ccccc12 returned FMDV antiviral -10%, LASV entry inh -5%, Sm TGR block 0%, RE007 growth inh 6%, HCV inhibitor 6.3µM* and MARV entry inh inconclusive.
For Cc1ccc(Cl)cc1NC(=O)c1cc(-c2ccc3c(c2)OCCO3)on1 the results were FMDV antiviral 13%, LASV entry inh inconclusive, Sm TGR block -4% and MARV entry inh inconclusive.
For CC1=CC(=NOS(=O)(=O)c2ccc(C)cc2)CC(C)(C)C1 the results were FMDV antiviral -27% and RE007 growth inh -8%.
For Cc1cccc(-n2c(CNC(=O)c3cccc(F)c3)nnc2SCC(=O)Nc2ccccc2F)c1 the results were FMDV antiviral 0%, LASV entry inh inconclusive, Sm TGR block 11% and MARV entry inh inconclusive.
For Oc1ccc(C(c2nnnn2CCc2ccccc2)N2CCN(c3nc4ccccc4s3)CC2)cc1 (configuration not stated) the results were FMDV antiviral -2%, Sm TGR block 8.9µM*, RE007 growth inh -1% and HCV inhibitor 13µM*.
CC(C)n1nnnc1C1c2ccccc2C(=O)N1Cc1ccc(F)cc1 (configuration not stated) was read as FMDV antiviral 16% and RE007 growth inh 24%.
Screening COCCCNC(=O)c1[nH]c2ccccc2c1Sc1ccc(C)cc1 returned FMDV antiviral 13%, LASV entry inh 6%[46.1 µM], Sm TGR block -8% and MARV entry inh -19%[46.1 µM].
For Cc1ccc(C(=O)c2ccc([N+](=O)[O-])cc2)cc1 the results were LASV entry inh -5%, Sm TGR block -4%, RE007 growth inh -15%, HCV inhibitor -4% and MARV entry inh 10%.
For CN(C)CCN(C(=O)c1ccc2c(c1)CCCC2)c1nc2cc3c(cc2s1)OCCO3 the results were FMDV antiviral -9%, LASV entry inh inconclusive, Sm TGR block 0%, RE007 growth inh 5%, HCV inhibitor inconclusive and MARV entry inh inconclusive.
CCOC(=O)c1c(C)oc2c1c(C(c1cccnc1)N1CCCCC1)c(O)c1ccccc12 (configuration not stated) was read as FMDV antiviral -6%, LASV entry inh 12%, Sm TGR block 0.71µM*, RE007 growth inh -5%, HCV inhibitor inconclusive and MARV entry inh 0%.
For CCOc1ccc(-c2cc(C(=O)NCCCn3ccnc3)c3ccccc3n2)cc1 the results were FMDV antiviral 6%, Sm TGR block 0%, RE007 growth inh -1% and HCV inhibitor -19%.
For C/C(=N\Nc1cccc2cccnc12)c1ccccn1 the results were FMDV antiviral -77%, LASV entry inh inconclusive, Sm TGR block 1%, RE007 growth inh inconclusive, HCV inhibitor 6.3µM* and MARV entry inh inconclusive.
